Reference: PubChem BioAssay
Results filed as inconclusive are left out. The source made the active and inactive calls.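 Rule for the calls, unless noted: active = differentiation response of at least 50%, scaled between solvent and reference control, from cells with both markers; inactive = the rest.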

How the values were obtained:
[1] = rapamycin-like changes in RPL19A-GFP expression – cell-based, S. cerevisiae, multiplex flow cytometry, primary screen (AID 1862; in the data active = percent of DMSO control GFP below about 86%;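 note: lower values mimic rapamycin by blocking the RPL19A rise seen in DMSO cells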); details: S. cerevisiae RPL19A-GFP strain, flow cytometry fluorescence, 3 h; at 10 µM; stronger effect = lower value
[2] = TOR pathway GLN3 branch reporter MEP2-GFP changes – S. cerevisiae, multiplex flow cytometry, primary screen (AID 1867;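 active = GFP response, as percent of the DMSO control, above the screen-wide mean plus 3 SD, about 139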;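 note: median GFP channel fluorescence of barcode-gated MEP2-GFP cells measured by flow cytometry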); details: S. cerevisiae MEP2-GFP strain, 3 h, at 10 µM, stronger effect = higher value, 100% means same as DMSO wells
[3] = TOR pathway RTG branch CIT2 reporter changes – S. cerevisiae, GFP fusion, multiplex flow cytometry, primary screen (AID 1870;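 active = percent response above a set limit, the screen-wide mean plus 3 SD, cut at about 130% in these data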;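 note: barcoded CIT2-GFP strain pooled with four other GFP strains with rapamycin as positive control; median GFP fluorescence per well over plate mean of DMSO wells so 100% = DMSO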); details: S. cerevisiae CIT2-GFP expression, 3 h, at 10 µM, stronger effect = higher value
[4] = TOR pathway LAP4-GFP level changes – S. cerevisiae, multiplex flow cytometry, primary screen (AID 1873;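 active = GFP signal, as percent of the solvent control, above the screen mean plus 3 SD, about 149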); details: S. cerevisiae LAP4-GFP expression, 3 h, at 10 µM, stronger effect = higher value
[5] = yeast AGP1-GFP level changes, GLN3 branch – cell-based, multiplex flow cytometry, S. cerevisiae, primary screen (AID 1887;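 active = GFP signal above the screen-wide mean plus 3 SD, that is over about 124.5% of the solvent control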;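 note: AGP1-GFP fusion strain of S. cerevisiae within a five-strain barcoded multiplex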); details: 3 h, at 10 µM, stronger effect = higher value
[6] = reduced mouse 2C T cell binding to pMHC/ICAM-1 vesicles – MLPCN validation set, flow cytometry, LFA-1/ICAM-1 modulator project, pilot screen (AID 2523;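 active = response below a set limit, under 55% cells CD8-positive and vesicle-bound, and CD8 cells' 90th-percentile brightness under 279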;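 for vesicle binding response: mean PE anti-B7-1 fluorescence of CD8+ cells relative to row control; 100% = QL9-loaded vesicles with DMSO vehicle in the same plate row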); details: 2C mouse CD8+ T cells, at 7 µM, stronger effect = lower value; double positive events: measured here: CD8+/vesicle+ event percentage
[7] = target: Integrin beta-1 (Homo sapiens) + Integrin alpha-4 (Homo sapiens) (UniProt P13612+P05556); assay: alpha4beta1 integrin LIBS antibody binding reduction – U937 cells, HUTS-21 mAb, flow cytometry, validation set, VLA-4 allosteric modulator project, pilot screen (AID 2674;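 active = inhibition above 50%, about 3 SD of the validation set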;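 note: antibody binding induced by the VLA-4 ligand LDV present at three times its Kd; 0% = LDV ligand with antibody and no compound and 100% = antibody without LDV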); details: HUTS-21 LIBS mAb binding, at 6.7 µM, stronger effect = higher value, binding induced by LDV ligand
Integrin beta-1 (Homo sapiens) + Integrin alpha-4 (Homo sapiens), sequence (P05556 whole entry, looked up): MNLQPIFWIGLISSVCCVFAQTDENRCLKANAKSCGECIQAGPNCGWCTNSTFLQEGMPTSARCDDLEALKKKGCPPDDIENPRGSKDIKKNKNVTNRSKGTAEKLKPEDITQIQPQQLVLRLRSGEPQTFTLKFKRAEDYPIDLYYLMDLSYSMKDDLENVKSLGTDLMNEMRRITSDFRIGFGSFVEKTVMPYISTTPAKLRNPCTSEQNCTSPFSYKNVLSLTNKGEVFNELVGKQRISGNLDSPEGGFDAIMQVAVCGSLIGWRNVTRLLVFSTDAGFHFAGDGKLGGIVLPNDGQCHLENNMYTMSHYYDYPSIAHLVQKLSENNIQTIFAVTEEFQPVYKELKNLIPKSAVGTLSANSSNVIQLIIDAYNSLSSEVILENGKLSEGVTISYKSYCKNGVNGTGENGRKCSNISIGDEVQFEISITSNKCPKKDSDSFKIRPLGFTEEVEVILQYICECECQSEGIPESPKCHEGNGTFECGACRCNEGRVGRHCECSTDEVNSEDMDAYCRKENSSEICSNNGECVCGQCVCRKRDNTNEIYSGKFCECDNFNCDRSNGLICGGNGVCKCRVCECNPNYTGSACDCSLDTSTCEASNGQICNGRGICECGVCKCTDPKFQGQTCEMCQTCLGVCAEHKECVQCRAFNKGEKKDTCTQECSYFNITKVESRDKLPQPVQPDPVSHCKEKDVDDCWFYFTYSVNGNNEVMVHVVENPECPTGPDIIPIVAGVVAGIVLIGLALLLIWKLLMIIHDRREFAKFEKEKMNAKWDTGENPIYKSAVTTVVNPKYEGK
Integrin beta-1 (Homo sapiens) + Integrin alpha-4 (Homo sapiens), sequence (P13612 whole entry, looked up): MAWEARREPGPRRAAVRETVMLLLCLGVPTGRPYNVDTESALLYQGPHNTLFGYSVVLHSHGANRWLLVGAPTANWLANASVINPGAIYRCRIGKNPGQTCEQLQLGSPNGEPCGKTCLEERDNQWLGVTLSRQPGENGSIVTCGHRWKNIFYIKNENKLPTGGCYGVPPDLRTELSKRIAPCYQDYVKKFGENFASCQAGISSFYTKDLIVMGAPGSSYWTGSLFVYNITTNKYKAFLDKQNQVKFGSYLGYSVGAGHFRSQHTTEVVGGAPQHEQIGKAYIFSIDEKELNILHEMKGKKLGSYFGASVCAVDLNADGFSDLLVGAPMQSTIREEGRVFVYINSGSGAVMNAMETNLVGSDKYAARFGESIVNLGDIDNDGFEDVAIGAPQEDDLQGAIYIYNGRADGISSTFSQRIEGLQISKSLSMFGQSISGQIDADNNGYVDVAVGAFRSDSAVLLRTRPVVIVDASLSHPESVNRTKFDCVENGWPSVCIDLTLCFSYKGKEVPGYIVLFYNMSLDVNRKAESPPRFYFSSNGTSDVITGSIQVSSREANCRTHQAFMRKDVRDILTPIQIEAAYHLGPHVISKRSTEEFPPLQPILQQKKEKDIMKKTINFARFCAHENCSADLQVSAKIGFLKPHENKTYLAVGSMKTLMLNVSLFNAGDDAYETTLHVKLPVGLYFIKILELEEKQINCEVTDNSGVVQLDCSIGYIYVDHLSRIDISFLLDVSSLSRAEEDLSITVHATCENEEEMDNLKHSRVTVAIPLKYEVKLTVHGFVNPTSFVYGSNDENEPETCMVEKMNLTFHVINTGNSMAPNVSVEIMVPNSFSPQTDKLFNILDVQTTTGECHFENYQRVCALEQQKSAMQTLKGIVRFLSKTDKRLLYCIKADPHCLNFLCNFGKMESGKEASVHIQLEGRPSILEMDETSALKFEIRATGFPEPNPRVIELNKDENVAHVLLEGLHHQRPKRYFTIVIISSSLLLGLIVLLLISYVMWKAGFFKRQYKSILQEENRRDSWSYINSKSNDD

[8] = calorie-restriction mimetic ROS inhibitors, yeast – validation compound set, pilot screen (AID 2706;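 active = superoxide response below 65% of plate, a cut near 3 SD across the whole screen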;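 note: yeast exposed to compound for one week at 30 degrees C before staining; 100% = mean of all compound wells on the same plate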); details: S. cerevisiae aging, superoxide DHE fluorescence; at 10 µM; stronger effect = lower value
[9] = target: Beta-adrenergic receptor kinase 1 (Homo sapiens) (UniProt P25098); assay: GRK2 binders displacing RNA aptamer, biochemical, validation, human GRK2, bead flow cytometry (AID 488806;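 active = aptamer binding inhibition above 30%, about 3 SD of noise from non-fluorescent compounds; inactive = inhibition at or below 30%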); details: bead-bound GRK2, FAM-aptamer displacement, at 10 µM, stronger effect = higher value
Beta-adrenergic receptor kinase 1 (Homo sapiens), sequence (P25098 whole entry, looked up): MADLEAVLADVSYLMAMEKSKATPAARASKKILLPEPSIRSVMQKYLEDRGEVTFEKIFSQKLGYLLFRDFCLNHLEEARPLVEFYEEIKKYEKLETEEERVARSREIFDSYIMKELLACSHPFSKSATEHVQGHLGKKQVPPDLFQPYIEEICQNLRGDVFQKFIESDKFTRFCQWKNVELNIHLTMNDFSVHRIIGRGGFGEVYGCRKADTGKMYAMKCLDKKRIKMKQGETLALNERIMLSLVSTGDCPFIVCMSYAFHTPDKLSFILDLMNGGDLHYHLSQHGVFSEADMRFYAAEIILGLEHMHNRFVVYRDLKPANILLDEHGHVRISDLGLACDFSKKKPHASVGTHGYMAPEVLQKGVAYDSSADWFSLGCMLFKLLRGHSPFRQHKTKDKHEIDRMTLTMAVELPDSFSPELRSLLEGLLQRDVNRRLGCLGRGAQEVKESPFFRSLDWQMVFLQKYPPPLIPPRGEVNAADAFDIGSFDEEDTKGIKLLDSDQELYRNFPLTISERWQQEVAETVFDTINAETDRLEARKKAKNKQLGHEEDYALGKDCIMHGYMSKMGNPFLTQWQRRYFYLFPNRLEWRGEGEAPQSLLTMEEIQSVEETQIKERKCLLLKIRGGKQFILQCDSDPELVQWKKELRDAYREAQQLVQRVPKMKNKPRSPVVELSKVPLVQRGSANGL

[10] = target: Beta-2 adrenergic receptor (Homo sapiens) (UniProt P07550); assay: agonist-induced loss of surface beta2AR – cell-based, FAP fluorogen, flow cytometry, validation set, pilot screen (AID 504459;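 active = percent response above 42, roughly 3 SD of non-fluorescent test compounds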;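 note: agonist-driven loss of surface beta2AR via internalization measured by FAP dye flow cytometry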); details: Am2.2-beta2AR cells, at 10 µM, stronger effect = higher value
Beta-2 adrenergic receptor (Homo sapiens), sequence (P07550 whole entry, looked up): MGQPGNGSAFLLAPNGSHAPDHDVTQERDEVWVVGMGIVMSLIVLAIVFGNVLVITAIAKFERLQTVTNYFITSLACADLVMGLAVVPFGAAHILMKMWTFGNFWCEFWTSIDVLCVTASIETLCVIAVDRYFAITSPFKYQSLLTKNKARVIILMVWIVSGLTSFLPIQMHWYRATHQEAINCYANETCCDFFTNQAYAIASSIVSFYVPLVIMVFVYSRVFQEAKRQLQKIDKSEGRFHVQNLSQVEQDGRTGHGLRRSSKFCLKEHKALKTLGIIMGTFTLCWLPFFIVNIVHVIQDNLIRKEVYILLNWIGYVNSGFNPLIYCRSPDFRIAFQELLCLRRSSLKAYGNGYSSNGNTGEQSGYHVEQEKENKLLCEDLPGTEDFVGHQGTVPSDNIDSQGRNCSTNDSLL

[11] = target: AP-2 complex subunit beta (Homo sapiens) (UniProt P63010); assay: beta-arrestin/AP2 interaction blockers – biochemical, validation set, GST-AP2 beads, flow cytometry, pilot screen (AID 504541;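 active = inhibition above 54%, about 3 SD of non-fluorescent compounds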;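 note: AP2 carries R879A mutation and is captured from E. coli lysate; bead-bound FITC arrestin peptide fluorescence measuring arrestin peptide binding to AP2; 0% = DMSO wells and 100% = excess unlabeled arrestin peptide control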); details: FITC arrestin peptide, at 10 µM, stronger effect = higher value, AP2 beta2 appendage fragment, R879A mutant
AP-2 complex subunit beta (Homo sapiens), sequence (P63010 whole entry, looked up, the tested form may be a part, one chain of several): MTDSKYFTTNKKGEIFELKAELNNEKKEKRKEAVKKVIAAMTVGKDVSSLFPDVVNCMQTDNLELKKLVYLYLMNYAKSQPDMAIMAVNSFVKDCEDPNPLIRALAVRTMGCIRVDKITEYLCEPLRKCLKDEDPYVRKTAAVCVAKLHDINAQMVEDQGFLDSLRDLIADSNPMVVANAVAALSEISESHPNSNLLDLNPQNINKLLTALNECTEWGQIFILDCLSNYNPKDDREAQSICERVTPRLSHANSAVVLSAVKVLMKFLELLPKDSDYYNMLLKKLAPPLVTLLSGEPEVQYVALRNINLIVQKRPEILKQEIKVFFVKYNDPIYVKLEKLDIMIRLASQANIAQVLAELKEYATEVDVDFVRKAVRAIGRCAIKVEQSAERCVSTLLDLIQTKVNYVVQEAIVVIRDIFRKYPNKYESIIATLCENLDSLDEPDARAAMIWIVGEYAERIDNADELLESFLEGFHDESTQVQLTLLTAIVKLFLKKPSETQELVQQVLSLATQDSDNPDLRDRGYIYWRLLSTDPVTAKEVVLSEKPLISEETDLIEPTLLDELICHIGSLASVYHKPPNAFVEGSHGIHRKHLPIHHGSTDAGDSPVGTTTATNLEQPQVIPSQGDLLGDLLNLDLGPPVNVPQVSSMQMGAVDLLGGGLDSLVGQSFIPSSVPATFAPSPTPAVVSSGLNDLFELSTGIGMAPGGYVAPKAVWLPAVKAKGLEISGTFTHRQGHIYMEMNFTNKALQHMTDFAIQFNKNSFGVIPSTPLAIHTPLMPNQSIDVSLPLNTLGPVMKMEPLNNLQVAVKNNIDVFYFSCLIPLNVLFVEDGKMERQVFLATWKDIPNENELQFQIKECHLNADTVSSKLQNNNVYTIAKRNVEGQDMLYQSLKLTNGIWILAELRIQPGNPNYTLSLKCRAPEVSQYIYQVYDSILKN

[12] = cytosolic pH regulators acting via V-ATPase – S. cerevisiae, pHLuorin, HTS validation (AID 504600; in the data active = response above about 15%;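 note: plate controls were DMSO for no effect and reference compound for full effect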); details: V-ATPase proton transport, at 10 µM, stronger effect = higher value
[13] = system: anti-desmoglein-3 scFv antibody binding to human DSG3; assay: blockers of pathogenic pemphigus antibody–desmoglein-3 binding – biochemical, validation compound set, bead-based, flow cytometry, pilot screen (AID 588368;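 active = binding below the plate cutoff, the plate median minus 3 SD, with a reading above zero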;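 note: signal is the median channel fluorescence of bead-bound GFP antibody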); details: Protein G beads, DSG3-Fc, scFv-GFP binding, at 10 µM, stronger effect = lower value
[14] = Nile Red efflux blockade in pump-expressing yeast – validation compound set, multiplex, phenotypic, pilot screen (AID 588506;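 active = efflux inhibition above 0.42, the validation set average plus 4 SD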;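 note: Nile Red retained in cells so higher fluorescence means more efflux inhibition; 0 = negative control wells and 1 = enniatin B 25 µM full block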); details: S. cerevisiae pump-expressing triplex, Nile Red efflux flow cytometry; at 10 µM; stronger effect = higher value; the pumps come from Candida albicans
[15] = target: ATP-binding cassette sub-family B member 6 (Homo sapiens) (UniProt Q9NP58); assay: blockers of ABCB6-driven porphyrin uptake – K562-ABCB6 cells, flow cytometry, validation set, pilot screen (AID 588550;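 active = inhibition above the screen-wide mean plus 3 SD, about 51%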;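 note: 0% = DMSO wells and 100% = benzethonium chloride 70 µM positive control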); details: K562-ABCB6 porphyrin accumulation, 1 h, at 10 µM, stronger effect = higher value
ATP-binding cassette sub-family B member 6 (Homo sapiens), sequence (Q9NP58 whole entry, looked up): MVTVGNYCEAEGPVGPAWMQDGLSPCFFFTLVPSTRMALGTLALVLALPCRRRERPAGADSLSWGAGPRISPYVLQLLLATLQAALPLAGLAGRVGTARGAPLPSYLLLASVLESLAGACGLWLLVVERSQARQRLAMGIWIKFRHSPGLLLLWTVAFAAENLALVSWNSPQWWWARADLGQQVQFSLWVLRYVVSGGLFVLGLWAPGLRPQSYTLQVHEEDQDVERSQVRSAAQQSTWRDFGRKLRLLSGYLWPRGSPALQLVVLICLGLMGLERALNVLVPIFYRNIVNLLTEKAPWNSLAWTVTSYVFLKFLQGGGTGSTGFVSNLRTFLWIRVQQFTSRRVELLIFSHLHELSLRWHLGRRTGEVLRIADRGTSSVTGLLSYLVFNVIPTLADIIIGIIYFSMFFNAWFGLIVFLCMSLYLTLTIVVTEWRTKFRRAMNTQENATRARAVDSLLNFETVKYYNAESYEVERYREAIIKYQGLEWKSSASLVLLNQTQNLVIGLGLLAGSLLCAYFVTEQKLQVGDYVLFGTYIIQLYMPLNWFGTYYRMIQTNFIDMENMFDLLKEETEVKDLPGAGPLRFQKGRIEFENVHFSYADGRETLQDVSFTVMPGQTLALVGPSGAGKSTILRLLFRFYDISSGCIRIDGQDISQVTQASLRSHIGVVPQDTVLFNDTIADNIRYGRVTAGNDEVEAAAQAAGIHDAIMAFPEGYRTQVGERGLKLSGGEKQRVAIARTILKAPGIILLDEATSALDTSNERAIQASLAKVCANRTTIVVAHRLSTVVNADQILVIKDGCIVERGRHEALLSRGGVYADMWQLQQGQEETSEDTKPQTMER

[16] = AML differentiation inducers, ER-HoxA9 marrow cells – cell-based, GFP/MAC1 double positive, flow cytometry, validation set, primary screen (AID 588685); details: stronger effect = higher value, normalized: vehicle 0, fulvestrant 100;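 note: compound exposure lasts four days before antibody staining and flow analysis; 0% = DMSO wells and 100% = 5 µM fulvestrant positive control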

Row | SMILES | percent of DMSO control GFP [1] | GFP response vs DMSO [2] | percent response of DMSO control [3] | GFP response vs DMSO [4] | GFP response, % of DMSO [5] | double positive events [6] [%] | vesicle binding response [6] | inhibition [7] | superoxide response (% of plate) [8] | aptamer binding inhibition [9] | response [10] | inhibition [11] | response [12] | binding (% of control) [13] | efflux inhibition (fraction of control) [14] | inhibition [15] | differentiation response [16]
1 | O=C1C(Cc2ccccc2)NC(=S)N1c1ccccc1 (stereo not drawn) | 96.1% (inactive) | 105% (inactive) | 92% (inactive) | 115% (inactive) | 99.4% (inactive) | 60.7 | 179% (inactive) | -14.1% (inactive) | 98.2% (inactive) | 5% (inactive) | -16.9% (inactive) | -7.42% (inactive) | 13.2% (inactive) | 98.7% (inactive) | -0.24 (inactive) | 9% (inactive) | -28% (inactive)
2 | COc1ccc(S(N)(=O)=O)cc1C(N)=O | 100% (inactive) | 105% (inactive) | 97.8% (inactive) | 101% (inactive) | 97% (inactive) | 62 | 195% (inactive) | -0.45% (inactive) | 106% (inactive) | 0% (inactive) | 1.47% (inactive) | 13.4% (inactive) | -1.59% (inactive) | 91.1% (inactive) | 0.02 (inactive) | 11% (inactive) | -4.64% (inactive)
3 | CC(C)(C)OC(=O)NCCC(=O)Oc1ccc2ccc(=O)oc2c1 | 100% (inactive) | 91.9% (inactive) | 98.6% (inactive) | 76% (inactive) | 84% (inactive) | 56.1 | 238% (inactive) | -1.79% (inactive) | 101% (inactive) | 4% (inactive) | 7.52% (inactive) | 17.2% (inactive) | 7.71% (inactive) | 101% (inactive) | 0.05 (inactive) | 3% (inactive) | -12% (inactive)
4 | CC1(CC(=O)Nc2ccccc2)NC(=S)N(c2ccccc2)N1 (stereo not drawn) | 106% (inactive) | 111% (inactive) | 90.1% (inactive) | 134% (inactive) | 104% (inactive) | 49.5 | 9640% (inactive) | -0.43% (inactive) | 109% (inactive) | 5% (inactive) | -7.2% (inactive) | -4.29% (inactive) | -0.03% (inactive) | 99.1% (inactive) | -0.13 (inactive) | 6% (inactive) | -18.4% (inactive)
5 | N/C(=N\OC(=O)CCCOc1ccc(Cl)cc1Cl)c1ccccn1 | 103% (inactive) | 110% (inactive) | 93.9% (inactive) | 107% (inactive) | 86.8% (inactive) | 59.3 | 11.6% (inactive) | 9.71% (inactive) | 106% (inactive) | 0% (inactive) | 2.49% (inactive) | -27.4% (inactive) | -2.42% (inactive) | 105% (inactive) | -0.12 (inactive) | 7% (inactive) | -5.68% (inactive)
6 | CCCc1c(OCCCCc2nn[nH]n2)ccc(C(C)=O)c1O | 107% (inactive) | 107% (inactive) | 104% (inactive) | 111% (inactive) | 112% (inactive) | 62.8 | 197% (inactive) | -13.2% (inactive) | 115% (inactive) | -5% (inactive) | 8.37% (inactive) | -8.69% (inactive) | -6.13% (inactive) | 105% (inactive) | -0.16 (inactive) | -13% (inactive) | 2.74% (inactive)
7 | Cc1ccccc1NC(=O)NCCc1c[nH]c2ccccc12 | 101% (inactive) | 107% (inactive) | 101% (inactive) | 89.4% (inactive) | 98.8% (inactive) | 60.8 | 12.4% (inactive) | 9.71% (inactive) | 96.6% (inactive) | 2% (inactive) | 9.05% (inactive) | 7.09% (inactive) | -3.03% (inactive) | 101% (inactive) | 0.07 (inactive) | 10% (inactive) | -1.88% (inactive)
8 | Cc1ccc(Cl)c(OCCCN(C)Cc2ccccc2)c1 | 100% (inactive) | 96.6% (inactive) | 98.3% (inactive) | 106% (inactive) | 106% (inactive) | 64.5 | 161% (inactive) | 13.4% (inactive) | 95% (inactive) | 2% (inactive) | -6.56% (inactive) | 0.6% (inactive) | 0.72% (inactive) | 112% (inactive) | -0.26 (inactive) | 19% (inactive) | -6.96% (inactive)
9 | O=C(Nc1ccc(Cl)cn1)Nc1ccccc1Cl | 103% (inactive) | 105% (inactive) | 107% (inactive) | 111% (inactive) | 102% (inactive) | 64.5 | 144% (inactive) | -3.77% (inactive) | 93.6% (inactive) | 2% (inactive) | -0.99% (inactive) | -8.05% (inactive) | 23.4% (active) | 105% (inactive) | -0.55 (inactive) | -4% (inactive) | -11.9% (inactive)
